The record followed here is PubChem BioAssay (NCI).

Structures are written as SMILES. The panel holds about 83,000 compounds, 20% with a hit somewhere; the sample as a whole holds those more often.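 96-well plates, one dose, 48 hours. Percent growth reported; active if below 10.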 Unmarked numbers belong to inactive results. Activity calls are given as the source filed them.

Test systems include DU-145 prostate; K-562 leukemia; MALME-3M melanoma; MDA-MB-231 breast; RXF 393 renal; SF-268 CNS; SF-295 CNS; SF-539 CNS; UACC-257 melanoma; M14 melanoma; HCT-15 colon; HT29 colon; SNB-75 CNS; SNB-19 CNS; U251 CNS; PC-3 prostate; SK-MEL-5 melanoma; UACC-62 melanoma; LOX IMVI melanoma; SK-MEL-28 melanoma.
Holding throughout (experiment): NCI-60 one-dose screen, 48 h (100 = growth as untreated, 0 = no growth, -100 = all killed)
Holding throughout (details): 10 µM unless noted

Consider `O=C1[C@@H]2Cc3c([nH]c4ccccc34)[C@@H](c3ccc(Cl)cc3)N2C(=O)CN1C1CCN(Cc2ccccc2)CC1`, for which the growth in the assay on DU-145 prostate was 57.5%; in the assay on K-562 leukemia, 3.54% (active); in the assay on MALME-3M melanoma it was 79.6%; in the assay on MDA-MB-231 breast it was 64.2%; in the assay with RXF 393 renal it was 50.3%; with SF-268 CNS it was 48%. Besides, the growth was 85.2% in the assay with SF-295 CNS; 72.7% in the assay with SF-539 CNS; 75.8% with UACC-257 melanoma; 7.82% (active) in the assay on M14 melanoma; 34.1% in the assay on HCT-15 colon; -28.4% (active) in the assay with HT29 colon. For the same compound, the growth in the assay with SNB-75 CNS was 29%; in the assay on SNB-19 CNS, 50.5%; in the assay on U251 CNS, 34.7%; in the assay with PC-3 prostate, 21.4%; in the assay on SK-MEL-5 melanoma, 54.2%; with UACC-62 melanoma, 62.3%. Further, the growth with LOX IMVI melanoma was -15% (active); in the assay with SK-MEL-28 melanoma, 88.1%.
As for `CC(=O)Nc1cc(N2CCOCC2)c2nc(NC(=O)c3[nH]c(C)c(Cl)c3Cl)sc2c1`, the growth in the assay with DU-145 prostate is 58.1%; with K-562 leukemia, 81.4%; in the assay with MALME-3M melanoma, 54.7%; with MDA-MB-231 breast, 62.2%; in the assay with RXF 393 renal, 19.2%; in the assay with SF-268 CNS it was 93.9%. For the same compound, the growth in the assay on SF-295 CNS was 50.8%; with SF-539 CNS it was 48.7%; in the assay with UACC-257 melanoma it was 84.8%; in the assay with M14 melanoma, 72.1%; in the assay on HCT-15 colon, 66.9%; with HT29 colon it was 65.1%. Also, the growth was 17.3% with SNB-75 CNS; 83.9% in the assay on SNB-19 CNS; 57.8% in the assay on U251 CNS; 64.3% in the assay on PC-3 prostate; 77.6% in the assay on SK-MEL-5 melanoma; 94.8% with UACC-62 melanoma. Besides, the growth in the assay with LOX IMVI melanoma was 57%; with SK-MEL-28 melanoma, 67.5%.
Turning to `COc1ccc2sc(NC(=O)CCCCCCNC(=O)C(O)(O)C(F)(F)F)nc2c1`, the growth in the assay on DU-145 prostate is 4.67% (active); in the assay with K-562 leukemia it was 11.2%; with MALME-3M melanoma, 20.7%; in the assay on MDA-MB-231 breast, 20%; in the assay on RXF 393 renal, -47.6% (active); in the assay on SF-268 CNS, -0.601% (active). Besides, the growth in the assay with SF-295 CNS is -37.1% (active); in the assay with SF-539 CNS it was 6.85% (active); in the assay with UACC-257 melanoma, 12.5%; in the assay on M14 melanoma it was 13.4%; in the assay with HCT-15 colon it was 5.37% (active); in the assay with HT29 colon, 5.06% (active). For the same compound, the growth is 41.4% with SNB-75 CNS; 15.9% with SNB-19 CNS; -51.5% (active) in the assay on U251 CNS; 34.1% in the assay on PC-3 prostate; -82.2% (active) with SK-MEL-5 melanoma; -64.6% (active) with UACC-62 melanoma. Also, the growth is -81% (active) with LOX IMVI melanoma and 1.51% (active) in the assay with SK-MEL-28 melanoma.
Turning to `CC(C)Sc1nc(-c2ccccc2)c(C#N)c(N2CCOCC2)n1`, the growth with DU-145 prostate was 83.1%; in the assay with K-562 leukemia it was 62.4%; with MALME-3M melanoma it was 36.5%; in the assay on MDA-MB-231 breast, 63.7%; in the assay with RXF 393 renal, 45.7%; in the assay with SF-268 CNS it was 79%. Besides, the growth in the assay on SF-295 CNS was 51.1%; in the assay on SF-539 CNS, 50.2%; with UACC-257 melanoma, 97.5%; in the assay on M14 melanoma, 96.9%; in the assay on HCT-15 colon, 80.2%; with HT29 colon, 71.8%. The growth in the assay with SNB-75 CNS was 9.58% (active); with SNB-19 CNS, 69%; in the assay with U251 CNS it was 44.8%; in the assay with PC-3 prostate, 82%; with SK-MEL-5 melanoma it was 95.5%; with UACC-62 melanoma, 91.7%. The growth in the assay on LOX IMVI melanoma is 35.6%; in the assay with SK-MEL-28 melanoma, 88.6%.
As for `COc1ccc2[nH]cc(-c3nn4cc(-c5ccncc5)nc4s3)c2c1`, the growth is 88.8% in the assay on DU-145 prostate; 28.5% with K-562 leukemia; 86.3% with MALME-3M melanoma; 82.3% in the assay with MDA-MB-231 breast; 96% in the assay on RXF 393 renal; 86.9% in the assay on SF-268 CNS. The growth was 62.8% in the assay with SF-295 CNS; 88.3% in the assay on SF-539 CNS; 109% in the assay on UACC-257 melanoma; 82.8% with M14 melanoma; 37.8% with HCT-15 colon; 66.6% in the assay on HT29 colon. In addition, the growth is 61.7% in the assay with SNB-75 CNS; 75.3% with SNB-19 CNS; 67.9% in the assay on U251 CNS; 45.7% with PC-3 prostate; 67.4% in the assay with SK-MEL-5 melanoma; 63.8% with UACC-62 melanoma. In addition, the growth in the assay on LOX IMVI melanoma is 57.8%; in the assay on SK-MEL-28 melanoma, 112%.
Regarding `O=C(Nc1cccc(Cl)c1)Nc1nc2cc([N+](=O)[O-])ccc2o1`, the growth in the assay with DU-145 prostate is 52.7%; with K-562 leukemia, 37.8%; in the assay on MALME-3M melanoma it was 29.7%; with MDA-MB-231 breast, 61.4%; in the assay with RXF 393 renal, 67.4%; in the assay on SF-268 CNS it was 37.3%. The growth in the assay on SF-295 CNS is 51%; in the assay with SF-539 CNS it was 59.4%; in the assay with UACC-257 melanoma it was 54.6%; in the assay on M14 melanoma, 39.5%; in the assay on HCT-15 colon it was 29.4%; with HT29 colon, 71.6%. In addition, the growth with SNB-75 CNS is 72.9%; in the assay on SNB-19 CNS, 31.3%; with U251 CNS, 23.3%; in the assay with PC-3 prostate it was 29.8%; in the assay on SK-MEL-5 melanoma it was 15.7%; in the assay on UACC-62 melanoma, 29.1%. The growth in the assay on LOX IMVI melanoma was 40.4%; in the assay on SK-MEL-28 melanoma it was 36.2%.
For the compound `CCC(=C(c1ccc(OCCN(C)C)cc1)c1ccc(OCCN(C)C)cc1)c1ccc(Cl)cc1`, the growth was -28.8% (active) in the assay with DU-145 prostate; -16.7% (active) in the assay on K-562 leukemia; -83.7% (active) with MALME-3M melanoma; -79.5% (active) with MDA-MB-231 breast; -85.4% (active) in the assay on RXF 393 renal; -37.1% (active) in the assay on SF-268 CNS. In addition, the growth with SF-295 CNS was -72.2% (active); in the assay on SF-539 CNS it was -82.8% (active); in the assay with UACC-257 melanoma, -69.8% (active); in the assay with M14 melanoma it was -66.3% (active); with HCT-15 colon, -74.8% (active); with HT29 colon, -38.9% (active). For the same compound, the growth with SNB-75 CNS is 17.7%; with SNB-19 CNS it was -39.8% (active); with U251 CNS, -64.5% (active); in the assay on PC-3 prostate it was -12.1% (active); with SK-MEL-5 melanoma it was -95.8% (active); in the assay with UACC-62 melanoma, -73.6% (active). In addition, the figures for the growth in the assay with LOX IMVI melanoma and in the assay on SK-MEL-28 melanoma were -98.1% (active) and -83.3% (active), respectively.
